PKM2 inhibitor – inhibitors of human pyruvate kinase M2; purified PKM2, ATP generation, Kinase-Glo luminescence; AID 1634; hit rate 0.058% among 260,000; Potency, µM (highest dose often 57.5 µM), for inactives: at the highest dose activity change, negative = inhibition, actives largely listed as inhibitors; P14618; note: potency is the fitted concentration of half-maximal effect; nearly all actives have a fitted effect of over 60% in size
Target sequence (P14618 whole entry, looked up): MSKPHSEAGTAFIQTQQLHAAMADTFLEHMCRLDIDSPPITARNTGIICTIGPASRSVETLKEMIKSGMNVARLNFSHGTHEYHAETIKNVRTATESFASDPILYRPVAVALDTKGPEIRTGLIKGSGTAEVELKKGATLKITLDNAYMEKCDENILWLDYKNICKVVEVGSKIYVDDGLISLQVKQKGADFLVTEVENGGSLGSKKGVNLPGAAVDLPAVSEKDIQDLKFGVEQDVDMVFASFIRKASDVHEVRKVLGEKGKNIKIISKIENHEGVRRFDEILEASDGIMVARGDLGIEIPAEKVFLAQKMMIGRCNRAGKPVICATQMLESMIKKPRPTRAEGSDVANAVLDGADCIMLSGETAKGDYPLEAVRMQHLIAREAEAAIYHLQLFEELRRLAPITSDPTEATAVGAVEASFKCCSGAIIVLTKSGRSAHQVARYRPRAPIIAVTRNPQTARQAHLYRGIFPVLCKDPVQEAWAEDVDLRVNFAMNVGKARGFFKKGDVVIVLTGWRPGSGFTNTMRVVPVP
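Enzyme run at intermediate activity with final 0.1 mM ADP, 0.5 mM PEP (50 mM imidazole pH7.2, 50 mM KCl, 7 mM MgCl2), incubated 1 h at r.t. ATP formed read by Kinase-Glo luminescence, normalized to no-enzyme (full inhibition) and uninhibited wells.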
PKM2 inh dose – confirmation of human pyruvate kinase M2 inhibitors, concentration-response; purified hPK-M2, Kinase-Glo ATP luminescence, 1 h; Potency, µM (highest dose often 57.5 µM), without a hit: at the top dose activity change, negative = inhibition, most hits filed as inhibitors; shares compounds with PKM2 inhibitor; hit rate 50% among 55
PKM2 FLuc cs – firefly luciferase inhibition counter-screen | Potency, µM (titrated, usually from 57.5 µM), for the others: top-dose activity, negative = inhibition, hits mostly inhibitors | Kinase-Glo firefly luciferase, luminescence, 8 min | shares compounds with PKM2 inhibitor | hit rate 30% among 55
PKM2 inh LDH – PKM2 (human) inhibition, NADH coupled readout; shares compounds with PKM2 inhibitor; purified hPK-M2, LDH-coupled NADH fluorescence kinetic; Potency, µM (highest dose often 57.5 µM), without a hit: at the highest dose activity change, negative = inhibition, actives largely listed as inhibitors; 55 tested, under 10 active; AID 2267
The depositor's hits bear a star; ? = inconclusive; . = no result shown. Shown is part of a subset that was picked to be rich in hits. Calls come from the whole dose curve; as a rule, active = well fitted curve in the direction sought with a large enough effect; inconclusive = small, poorly fitted or top-dose-only effect, or another doubt; inactive = no such curve, though single readings can be large; an effect the other way counts as inactive or inconclusive.

SMILES	PKM2 inhibitor	others
Cc1ccc(CCNS(=O)(=O)c2cc3c(cc2C)NC(=O)CO3)cc1	62%
COc1ccc(-c2nc3cccc(C)n3c2Nc2ccc(C)cc2)cc1	.	PKM2 inh dose=6%;PKM2 FLuc cs=-3%;PKM2 inh LDH=?
Cc1ccccc1NS(=O)(=O)c1ccc2oc(=O)ccc2c1	56%
O=c1c2ccccc2sn1-c1cc(S(=O)(=O)N2CCOCC2)ccc1N1CCCC1	3.5µM*	PKM2 inh dose=6.5µM*;PKM2 FLuc cs=1%;PKM2 inh LDH=?
Cc1cc(NC(=O)CSc2nc(N)c(NC(=O)c3ccco3)c(=O)[nH]2)no1	77%
N#C/C(=C/Nc1ccccc1C(=O)O)C(N)=O	-8%
CCCCNC(=O)Nc1ccnn1C1CCCCC1	16%
O=C(COC(=O)C1=Cc2ccccc2OC1)NC1CCCC1	0%
COc1ccc2ccccc2c1C(=O)/C=C\c1ccoc1	40%
Cn1c(-c2ccc([N+](=O)[O-])cc2)nc2ccccc21	50%
O=c1c2cc(Cl)ccc2[nH]c(=S)n1Cc1cccs1	28%
Cc1ccc2nc(-c3ccco3)c(Nc3ccccc3)n2c1	.	PKM2 inh dose=-1%;PKM2 FLuc cs=-1%;PKM2 inh LDH=?
CN1C(=O)Cc2cc(S(=O)(=O)Nc3ccc(Cl)cc3)ccc21	49%
CCOc1ccccc1NC(=S)N1CCN(c2ccccc2F)CC1	-23%
Cc1nn(CC(=O)N/N=C/c2ccc3c(c2)OCO3)c(C)c1Br	31%
Cc1ccn2c(NC3CCCCC3)c(-c3ccc(C)o3)nc2c1	.	PKM2 inh dose=16%;PKM2 FLuc cs=5%;PKM2 inh LDH=-9%

Compound activity (PubChem BioAssay)
